# In all, about 1,400 compounds went through this assay and about 980 (70%) were called active. Roughly 16% stayed inconclusive and do not appear here. Calls follow the shape of the full dose curve. So high a share suggests a set chosen from earlier hits. Only a sample is shown.
# Assay: Natriuretic polypeptide receptor (hNpr1) antagonism - Counterscreen GloSensor control cell line; also: nearly all actives have a fitted effect of over 70% in size
# Settings: HEK293 GloSensor cGMP, SNP-stimulated, luminescence; series mostly up to 57.6 µM
# Method: cGMP production was measured using a circular permutated firefly luciferase (FLuc) enzyme functionally linked to the cGMP binding domain of human phosphodiesterase 5 (GloSensor technology pGS-40F, (Fan, F. et al. 2008). The cGMP-sensor was expressed in human embryonic kidney 293 (HEK-293) cells and FLuc activity was measured after stimulation with the NO-donor sodium nitroprusside (SNP). SNP activates the endogenously expressed soluble guanylyl cyclase (GC) producing cGMP which then binds to the GloSensor resulting in FLuc activation, the enzymatic activity of which can be measured as bioluminescence with addition of luciferin substrate. F. Fan, B. F. Binkowski, B. L. Butler, P. F. Stecha, M. K. Lewis, K. V. Wood, Novel genetically encoded biosensors using firefly luciferase. ACS Chem Biol 3, 346-351 (2008).
# PROTOCOL TABLE (as described by Inglese J, Shamu CE and Guy RK. 2007) SEQUENCE No. (e.g., 1, 2, 3, etc.); PARAMETER (e.g., Cells, Incubation, Reagent, etc.); VALUE and DESCRIPTION. 1. Cells. Seed 1500 HEK293 cGMP-sensor cells per well in 4uL into Greiner 1536-well white/solid bottom high base, TC plates. 2. Incubation. Incubate plated cells at 37C in 5% CO2, 95% RH overnight. 3. Reagent. Add 1uL per well GloSensor reagent from Promega (2% final concentration) or CO2 independent media vehicle control to respective columns of Greiner 1536-well plates. 4. Incubation. Incubate plated cells at room temperature for 2 h, protect from light. 5. Compounds. Library compounds and DMSO vehicle control added at 23nL per well, transferred by Pin Tool. 6. Incubation. Incubate plated cells for 30 min. at room temperature, protect from light. 7. Detector. GloSensor baseline pre-read luminescence measured using CCD-based camera (Viewlux). 8. Compound. Add 1uL of sodium nitroprusside (SNP) to 50 uM final concentration to stimulate soluble guanylyl cyclase (GC) or CO2 independent media as vehicle control. 9. Incubation. Incubate treated cells at room temperature for 20 min., protect from light. 10. Detector. GloSensor post-SNP luminescence measured using CCD-based camera (Viewlux). NOTES (numbers refer to Sequence numbers above; values are from representative experiments) 1. HEK293 cells expressing GIP/pGS-40F were grown to 85-95% confluence (48-72 h) in T175 culture flasks (CO2 independent media supplemented with 10% FBS, 1% Pen/Strep antibiotics, and 1 ug/mL puromycin). Trypsinize and harvest cells from T175 culture flasks and filter through 40 um cell strainer. Cells counted with Invitrogen Countess (30,000,000 - 50,000,000 cells/flask). Cells diluted to a final concentration of 375 cells/uL in CO2 independent media and a Millipore multidrop used to dispense 1500 cells per well (4uL/well) into 13 1536-well Greiner White/Solid bottom, high base tissue-culture treated (TC) plates and one Aurora 1536-well Black/Clear bottom, low base, TC plate (for visual inspection of cell health throughout the duration of the assay). 2. Cells incubated for 24 h. at 37C in 95% RH incubator with metal lid having gas-exchange holes. 3. Prepare GloSensor Reagent (Promega): Reconstitute GloSensor luciferase substrate by adding 8.2mL Hepes buffer to 250mg substrate, mix well, protect from light and stored at -80C. Prepare a fresh 12% GloSensor solution in CO2 independent supplemented plating media (see above). Mix well and store at ambient temperature, protected from light. 1uL 12% GloSensor Luciferase Reagent added (2% final concentration) to respective columns of 13 x 1536-well Greiner plate with BioRaptr, 1uL CO2 independent plating media added to respective columns as vehicle control with BioRaptr. 4. Cells incubated for 2 h. at ambient temperature, protected from light with metal lid having gas-exchange holes. 5. 23nL of library compounds or DMSO vehicle control transferred to 13 Greiner white/solid bottom high base, TC plates in 11 interplate 1:3 titrations (see Yasgar, A. et al. 2008) with Pintool. 6. […]
# Potency is read from the fitted curve at half-maximal effect.
row,Structure (SMILES),Potency
1,COc1ccc(C(CC(=O)N(C)Cc2cc(C3CC3)n[nH]2)c2ccccc2)cc1 (stereo unspecified),inactive
2,COc1cccc(C2Cn3nnc(-c4nc(-c5ccccc5)no4)c3CO2)c1 (stereo unspecified),inactive
3,COc1ccc(C(=O)N2CCC(n3cc(-c4nc(C(C)C)no4)nn3)CC2)cc1F,inactive
4,Cc1nc(-c2ccncc2)ncc1C(C)Nc1ncnc(C)c1C (stereo unspecified),19.3 µM (active)
5,Cc1cc(N2CCCC(Cn3cc(Cc4ccccc4)nn3)C2)nc(N)n1 (stereo unspecified),4.85 µM (active)
6,COc1ccc(C2Cn3nnc(C(=O)N4CCN(C(=O)c5ccc(C)cc5C)CC4)c3CO2)cc1 (stereo unspecified),21.7 µM (active)
7,C1CCC(COCCc2noc(C3CNC3)n2)C1,21.7 µM (active)
8,O=C(c1ccccc1)N1CCC(C(=O)N2CCC(Cc3nc(-c4ccc(F)cc4)no3)CC2)CC1,13.7 µM (active)
9,Cc1ccc2c(c1)nc1n2[C@@H](CNS(=O)(=O)c2ccccc2)COC1,35.3 µM (active)
10,O=C1c2cnc(-c3ccc(Cl)cc3)nc2OCCN1Cc1ccccc1,35.3 µM (active)
11,CC1(C(=O)NCc2ccc3c(c2)OCO3)CCc2cnc(NCc3ccccc3)nc21 (stereo unspecified),44.4 µM (active)
12,CN(C)CCNC(=O)C(C)(C)Oc1nn(Cc2cccc(Cl)c2)c2ccccc12,inactive
13,Cc1ccc(C(=O)N2CCN(c3cc(-c4ccc(Cl)cc4)[nH]n3)CC2)c(C)c1,6.11 µM (active)
14,CN(Cc1csc(-c2ccccc2)n1)c1cc(C2CC(O)C2)nc(N)n1 (stereo unspecified),1.93 µM (active)
15,CC(C)(C)c1csc(NC(=O)c2ccc3c(c2)OCCN(C2CCC2)C3)n1,25 µM (active)
16,O=C1Nc2ccccc2CN(Cc2ccccc2)C12CCNCC2,inactive
17,COc1cccc(NC(=O)Cn2c(N(C)Cc3ccccc3)nc(C)cc2=O)c1,10.9 µM (active)
18,O=C(c1cc(F)ccc1Cl)N1CCN(c2cc(-c3ccc(F)cc3)[nH]n2)CC1,24.3 µM (active)
19,O=c1[nH]c(C2CCCN(Cc3ccccn3)C2)nn1-c1ccc(Cl)cc1 (stereo unspecified),9.68 µM (active)
20,CC1(CCCCc2ccccc2)COc2ccc(C(=O)N3CC[S+](=O)([O-])CC3)cc2N1 (stereo unspecified),inactive
21,CN1CCN(C(=O)C(C)(C)Oc2nn(Cc3cccc(Cl)c3)c3ccccc23)CC1,inactive

row,Structure (SMILES),Potency
1,Cc1cccc(C(=O)N2CCC3(CC2)CC(N(Cc2ccc(F)cc2)C2CC2)CCO3)c1 (stereo unspecified),inactive
2,O=C(c1ccc(F)cc1Cl)N1CCC(n2cc(-c3nc(-c4ccccc4)no3)nn2)C1 (stereo unspecified),4.32 µM (active)
3,Cc1nn2c(c1-c1ccnn1C(C)C)N(CC1CCOCC1)CCC2,inactive
4,CC(C)c1nncn1C1CCN(S(=O)(=O)c2cccc(Br)c2)CC1,24.3 µM (active)
5,CC(C)c1cc(C(=O)N2CCC(n3cc(-c4ccccn4)nn3)CC2)n(C)n1,15.3 µM (active)
6,Cc1cccc(CN2CCc3nc(C(=O)Nc4ccc(Cl)cc4)oc3CC2)c1,8.86 µM (active)
7,COc1ccc(CCNC(=O)c2noc(-c3ccc(C)cc3)n2)cc1OC,21.7 µM (active)
8,COc1cccc(CNC(=O)Cn2c(N(C)Cc3ccccc3)nc(C)cc2=O)c1OC,24.3 µM (active)
9,CC1=NS(=O)(=O)N(C)C=C1C(=O)OCc1nc(-c2ccc(C)cc2)no1,8.62 µM (active)
10,O=C(c1ccc(Cl)cc1)N1CCCC(n2cc(-c3nc(-c4ccccc4)no3)nn2)C1 (stereo unspecified),13.7 µM (active)
11,O=C(NCC1CC1)c1nc2c(o1)CCN(Cc1cccc(F)c1F)CC2,22.2 µM (active)
12,OC1(Cc2cc(-c3ccccc3)no2)CCN(c2ncncn2)CC1,6.85 µM (active)
13,COc1cccc(C2C(C(=O)Nc3ccccc3)=C(C)N=C3SC=C(CC(=O)NCC(C)C)N32)c1 (stereo unspecified),inactive
14,COc1ccc(C2Cn3nnc(C(=O)N4CCN(C(=O)c5cccc(Cl)c5)CC4)c3CO2)cc1 (stereo unspecified),12.2 µM (active)
15,Cc1noc(C)c1-c1cc(-c2ccccc2Oc2ccccc2)cn2cncc12,inactive
16,O=C(c1ccc(F)cc1F)N1CCN(c2cc(-c3ccc(Cl)cc3)[nH]n2)CC1,17.2 µM (active)
17,COc1ccc(-c2noc(CC3CCN(C(=O)Cc4ccc(OC)c(OC)c4)CC3)n2)cc1,3.85 µM (active)
18,O=C(c1ccccc1)N1CCNc2cnc(Nc3cccc(C(F)(F)F)c3)nc2C1,22.2 µM (active)
19,COc1ccccc1Nc1cnc2ccc(N(C)Cc3cccnc3)nn12,35.3 µM (active)
20,Cc1ccc(OCc2nc(C3CCN(C(=O)CCc4nc5ccc(Cl)cc5[nH]4)CC3)no2)cc1,24.3 µM (active)
21,COc1ccc(-c2noc(CC3CCN(C(=O)CC4CCCCC4)CC3)n2)cc1,8.62 µM (active)

row,Structure (SMILES),Potency
1,COc1ccc(CC(=O)N2CCC(Cc3nc(-c4ccccc4)no3)CC2)cc1OC,13.7 µM (active)
2,O=C(Cc1c[nH]c2ncc(-c3ccccc3F)cc12)N1CCOCC1,28 µM (active)
3,COc1cccc(-c2noc(CC3CCN(C(=O)c4ccc(F)cc4)CC3)n2)c1,4.85 µM (active)
4,COc1ccc(-c2noc(CC3CCN(C(=O)Cc4ccccc4)CC3)n2)cc1,27.3 µM (active)
5,O=C(c1ccc2cc[nH]c2c1)N1CCC2(CC1)N=C(c1ccc(Cl)cc1)NO2,15.3 µM (active)
6,O=C1NCN(Cc2ccc(Cl)cc2)C12CCN(Cc1ccccc1)CC2,13.7 µM (active)
7,N#Cc1cccc(CN2CCC(C3=NC(O)c4cc(F)ccc4N3)CC2)c1 (stereo unspecified),19.3 µM (active)
8,O=[S+]1([O-])NCC2(CCCN(Cc3ccc(C(F)(F)F)cc3)C2)Oc2ncccc21 (stereo unspecified),15.3 µM (active)
9,Cc1c[nH]c(CN2CCCC(CCc3ccc(F)cc3F)C2)c(C)c1=O (stereo unspecified),2.43 µM (active)
10,Cc1nn2c(c1-c1ccccc1-c1ccccc1)N(CC1CC1)CCC2,2.8 µM (active)
11,O=C(c1ccccn1)N1CC(Oc2ccc(-c3noc(C4CC4)n3)cc2)C1,13.7 µM (active)
12,COc1ccc(OCC2(C)COc3ccc(C(=O)Nc4cccnc4)cc3N2)cc1 (stereo unspecified),49.8 µM (active)
13,O=C(NCc1nnc2cc(-c3nc(C4CC4)no3)ccn12)c1ccc(F)cc1Cl,12.2 µM (active)
14,CCc1ccc(C(=O)N2CCN(c3cc(-c4ccc(F)cc4)[nH]n3)CC2)cc1,21.7 µM (active)
15,Cc1noc(C)c1-c1cnc2[nH]cc(CC(=O)N3CCOCC3)c2c1,22.2 µM (active)
16,COc1ccc(-c2noc(CC3CCN(C(=O)Cc4ccc(C)cc4)CC3)n2)cc1,30.6 µM (active)
17,CCN(CCCNC(=O)c1nnn2cc(-c3ccccc3)[nH]c(=O)c12)c1ccccc1,inactive
18,COc1ccc(CN2C(=O)CO[C@H]3CN(Cc4ccc5c(c4)OCO5)C[C@H]32)cc1,28 µM (active)
19,Fc1ccc(CNC[C@H]2Cn3c(-c4ccc5c(c4)OCCO5)cnc3CO2)cc1,inactive

# From PubChem BioAssay AID1347051 (National Center for Advancing Translational Sciences (NCATS), 2019)
